Measured values taken from PubChem BioAssay (NCATS).
Records with an inconclusive call do not appear. Active and inactive are the calls of the source. Calls come from the whole dose curve; as a rule, active = well fitted curve in the direction sought with a large enough effect; inconclusive = small, poorly fitted or top-dose-only effect, or another doubt; inactive = no such curve, though single readings can be large; an effect the other way counts as inactive or inconclusive.

What was measured:
[1] = NS1 protein of Zika virus - qHTS assay to identify small molecule inhibitors in human HEK 293 cells (AID 1347053); note: series mostly up to about 46 µM; nearly all actives have a fitted effect of over 55% in size
In short: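 HEK 293 cells, seeded 20 h at 37 C, were pretreated with compound 1 h, then infected with ZIKV MR766 (MOI = 0.5) for 24 h. NS1 was read by TR-FRET with two anti-NS1 antibodies, normalized to uninfected and infected wells.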

[2] = qHTS of pediatric cancer cell lines to identify multiple opportunities for drug repurposing: Primary screen for DAOY cells (AID 1347090); note: nearly all actives have a fitted effect of over 55% in size; note: potency is the fitted concentration of half-maximal effect
In short: (§1)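 Eight- or eleven-point concentration series, 48 h treatment at 37 degrees C in growth media; readout CellTiter-Glo luminescence. Potency and efficacy were taken from the concentration-response curves.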

[3] = qHTS of pediatric cancer cell lines to identify multiple opportunities for drug repurposing: Primary screen for SJ-GBM2 cells (AID 1347091); note: potency is the fitted concentration of half-maximal effect
In short: as §1

[4] = qHTS of pediatric cancer cell lines to identify multiple opportunities for drug repurposing: Primary screen for A673 cells (AID 1347092); note: nearly all actives have a fitted effect of over 45% in size; note: potency is the fitted concentration of half-maximal effect
In short: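 Cells are plated, rested 5 h, dosed by pintool, incubated 48 h, then lysed with CellTiter-Glo and read by luminescence. DMSO is the neutral control; bortezomib at 2.3 uM final is the positive control.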

[5] = qHTS of pediatric cancer cell lines to identify multiple opportunities for drug repurposing: Primary screen for BT-37 cells (AID 1347094); note: potency is the fitted concentration of half-maximal effect
In short: (§2)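 Viability was measured as metabolically active cells after 48 hours of treatment, read by CellTiter-Glo luminescence. Compounds were tested at multiple final concentrations, giving concentration-response curves.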

[6] = qHTS of pediatric cancer cell lines to identify multiple opportunities for drug repurposing: Primary screen for NB-EBc1 cells (AID 1347095); note: potency is the fitted concentration of half-maximal effect
In short: as §2

[7] = qHTS of pediatric cancer cell lines to identify multiple opportunities for drug repurposing: Primary screen for U-2 OS cells (AID 1347096); note: nearly all actives have a fitted effect of over 50% in size; note: potency is the fitted concentration of half-maximal effect
In short: (§3)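 Cells (500-1,000/well) in growth media were settled 5 h at 37 degrees C, then given compounds for 48 h. Viability was read as CellTiter-Glo luminescence. Primary runs used MIPE at 11 points (0.78 nM-46 µM) and NPC at 8 points (0.59 nM-46 µM); follow-ups used 11 points.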

[8] = qHTS of pediatric cancer cell lines to identify multiple opportunities for drug repurposing: Primary screen for Saos-2 cells (AID 1347097); note: nearly all actives have a fitted effect of over 40% in size; note: potency is the fitted concentration of half-maximal effect
In short: as §2

[9] = qHTS of pediatric cancer cell lines to identify multiple opportunities for drug repurposing: Primary screen for SK-N-SH cells (AID 1347098); note: nearly all actives have a fitted effect of over 65% in size; note: potency is the fitted concentration of half-maximal effect
In short: (§4)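 Cells (500-1,000/well) rested 5 h, then received compounds for 48 h; metabolically active cells were measured by CellTiter-Glo luminescence. Final concentrations spanned up to 46 µM (MIPE, 11-point) or 0.59 nM-46 µM (NPC, 8-point) in primary screens, 11-point in follow-ups.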

[10] = qHTS of pediatric cancer cell lines to identify multiple opportunities for drug repurposing: Primary screen for LAN-5 cells (AID 1347100); note: potency is the fitted concentration of half-maximal effect
In short: as §3

[11] = qHTS of pediatric cancer cell lines to identify multiple opportunities for drug repurposing: Primary screen for BT-12 cells (AID 1347101); note: nearly all actives have a fitted effect of over 25% in size; note: potency is the fitted concentration of half-maximal effect
In short: as §4

[12] = qHTS of pediatric cancer cell lines to identify multiple opportunities for drug repurposing: Primary screen for Rh18 cells (AID 1347102); note: nearly all actives have a fitted effect of over 65% in size; note: potency is the fitted concentration of half-maximal effect
In short: as §3

[13] = qHTS of pediatric cancer cell lines to identify multiple opportunities for drug repurposing: Primary screen for OHS-50 cells (AID 1347103); note: nearly all actives have a fitted effect of over 40% in size; note: potency is the fitted concentration of half-maximal effect
In short: as §4

[14] = qHTS of pediatric cancer cell lines to identify multiple opportunities for drug repurposing: Primary screen for SK-N-MC cells (AID 1347093); note: potency is the fitted concentration of half-maximal effect
In short: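 Metabolically active cells were quantified by ATP-dependent luminescence (CellTiter-Glo, 15 min at room temperature) following 48 h treatment. Cells had been plated at 500-1,000 per well and settled for 5 h beforehand.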

[15] = qHTS of pediatric cancer cell lines to identify multiple opportunities for drug repurposing: Primary screen for NB1643 cells (AID 1347099); note: nearly all actives have a fitted effect of over 50% in size; note: potency is the fitted concentration of half-maximal effect
In short: as §2

[16] = qHTS of pediatric cancer cell lines to identify multiple opportunities for drug repurposing: Primary screen for TC32 cells (AID 1347089); note: nearly all actives have a fitted effect of over 60% in size; note: potency is the fitted concentration of half-maximal effect
In short: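 Measured quantity: luminescence from CellTiter-Glo, reflecting metabolically active TC32 cells following 48 h of compound. Curves came straight from multi-point titrations, with 8 or 11 points in primary and 11 in confirmatory screening.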

Measured: Potency

CCOc1ccccc1C(N)=O
active: [9] 30.7 µM
not listed: [14] | [15] | [16]
inactive: all other assays above

CN(C)CCOC(c1ccc(Cl)cc1)c1ccccn1 (stereo not drawn)
not listed: [5] | [7] | [16]
inactive: all other assays above

OC[C@H]1O[C@@H]2O[C@H]3[C@H](O)[C@@H](O)[C@@H](O[C@H]4[C@H](O)[C@@H](O)[C@@H](O[C@H]5[C@H](O)[C@@H](O)[C@@H](O[C@H]6[C@H](O)[C@@H](O)[C@@H](O[C@H]7[C@H](O)[C@@H](O)[C@@H](O[C@H]8[C@H](O)[C@@H](O)[C@@H](O[C@H]1[C@H](O)[C@H]2O)O[C@@H]8CO)O[C@@H]7CO)O[C@@H]6CO)O[C@@H]5CO)O[C@@H]4CO)O[C@@H]3CO
not listed: [1] | [8] | [11]
inactive: all other assays above

CC(C)(C)NC[C@H](O)COc1cccc2c1CCCC2=O
not listed: [9] | [14] | [16]
inactive: all other assays above

CN(C)CCN1C(=O)c2ccccc2N(C)c2ccccc21
not listed: [5] | [7] | [16]
inactive: all other assays above

NC(=O)n1c(O)c(C(=O)c2cccs2)c2cc(Cl)ccc21
inactive: [1] | [7] | [12]
active: [3] 15 µM | [14] 26.6 µM | [6] 16.8 µM

CCC(CC)(CC(=O)Nc1cccc(/C=C/c2nc(C3CCC3)cs2)c1)C(=O)O
not listed: [1] | [13] | [14]
inactive: all other assays above

CN1CCC(OC(c2ccccc2)c2ccccc2)CC1
not listed: [7] | [11] | [12] | [13] | [14] | [16]
inactive: all other assays above

Cc1ccccc1OCC(O)CO (stereo not drawn)
not listed: [1]
inactive: all other assays above

C[C@@]12C(=O)OC(=O)[C@]1(C)C1CCC2O1
active: [16] 6.64 µM | [2] 3.35 µM | [3] 2.37 µM | [4] 6.68 µM | [14] 2.37 µM | [6] 2.37 µM | [8] 1.5 µM | [9] 3.44 µM | [10] 2.66 µM | [11] 6.92 µM | [12] 1.88 µM | [13] 1.74 µM

O=C(NCCc1c[nH]c2ccccc12)c1cccnc1
not listed: [1]
inactive: all other assays above

COc1ccc(CN(CCN(C)C)c2ncccn2)cc1
not listed: [1]
inactive: all other assays above

Oc1ccc(Cl)cc1Cc1cc(Cl)ccc1O
active: [2] 21.1 µM | [5] 19.5 µM | [8] 8.41 µM | [9] 17.2 µM | [11] 27.6 µM | [13] 9.78 µM
inactive: [1]

CC(C)CCCC(C)N (stereo not drawn)
not listed: [12] | [14] | [16]
inactive: all other assays above

CCCCCCCCCCCCSCCOCCO
not listed: [8] | [10] | [13] | [14] | [15] | [16]
inactive: all other assays above

C#C[C@]1(O)CC[C@H]2[C@@H]3CCC4=CC(=O)CC[C@@H]4[C@H]3CC[C@@]21CC
not listed: [1] | [8]
inactive: all other assays above

C[N+]1(C)CCC(=C(c2ccccc2)c2ccccc2)CC1
not listed: [1] | [11] | [12]
inactive: all other assays above

COc1cc(N)c(Cl)cc1C(=O)NC1CCN(Cc2ccccc2)CC1
not listed: [4] | [9] | [13] | [16]
inactive: all other assays above

Cc1nc(-c2ccc(Cl)cc2)oc1COC(C)(C)C(=O)O
not listed: [1] | [9]
inactive: all other assays above

CN1CCc2cccc3c2[C@H]1Cc1ccc(O)c(O)c1-3
active: [8] 21.1 µM | [10] 11.9 µM
inactive: [1] | [7]

CC[C@H](c1ccc(O)cc1)[C@@H](CC)c1ccc(O)cc1
active: [3] 3.35 µM | [8] 23.7 µM | [9] 19.4 µM | [13] 27.6 µM
inactive: [1] | [10] | [12]

CCCCCCCCOc1ccc(C(=O)c2ccccc2)c(O)c1
not listed: [14] | [16]
inactive: all other assays above

CC(C)Cn1cnc2c1c(=O)n(C)c(=O)n2C
not listed: [1] | [7] | [11]
inactive: all other assays above

O=C(N/N=C/c1ccc([N+](=O)[O-])o1)c1ccc(O)cc1
active: [11] 13.8 µM
inactive: [1] | [3] | [7] | [8]

CC[C@]12CCCN3CCc4c(n(c5ccccc45)C(=O)C1)[C@@H]32
active: [3] 5.96 µM | [4] 10.6 µM | [14] 5.96 µM | [6] 1.88 µM | [8] 13.3 µM | [13] 27.6 µM
inactive: [1] | [15]

Clc1cccc(C(c2ccc3nc[nH]c3c2)n2ccnc2)c1 (stereo not drawn)
not listed: [1]
inactive: all other assays above

CCN(CC)CCOc1ccc2c(c1)C(=O)c1cc(OCCN(CC)CC)ccc1-2
inactive: [1] | [2] | [7] | [8]
active: [9] 34.4 µM | [10] 23.7 µM

COc1ccc(-c2cc(C(F)F)nn2-c2ccc(S(N)(=O)=O)cc2)cc1F
not listed: [1] | [11]
inactive: all other assays above

CN1CCN(CCC(=O)N2c3ccccc3Sc3ccc(C(F)(F)F)cc32)CC1
inactive: [16] | [2] | [7]
active: [14] 29.9 µM | [9] 9.7 µM | [10] 26.6 µM | [13] 17.4 µM

O=C(CCCN1CC=C(n2c(=O)[nH]c3ccccc32)CC1)c1ccc(F)cc1
inactive: [2] | [3] | [6] | [8] | [9]
active: [15] 26.6 µM

O=C1c2cccc3c2[C@H](CCC3)CN1[C@@H]1CN2CCC1CC2
inactive: [16] | [2] | [4] | [6] | [8] | [9] | [15] | [10] | [12]

CCCCCCCCNC(C)C(O)c1ccc(SC(C)C)cc1 (stereo not drawn)
inactive: [16]
active: [14] 16.8 µM | [8] 23.7 µM | [9] 15.4 µM | [13] 21.9 µM

CC(=O)OC[C@H]1O[C@@H](n2ncc(=O)[nH]c2=O)[C@H](OC(C)=O)[C@@H]1OC(C)=O
active: [14] 0.335 µM | [6] 23.7 µM | [8] 4.22 µM
inactive: [7] | [9] | [12]

CN(C)CCC[C@@]1(c2ccc(F)cc2)OCc2cc(C#N)ccc21
not listed: [1] | [9] | [14]
inactive: all other assays above

CC(=O)Nc1ccc(OCC(O)CNC(C)C)cc1 (stereo not drawn)
not listed: [1] | [7] | [9] | [14] | [15]
inactive: all other assays above

CCCN(CCc1cccs1)[C@H]1CCc2c(O)cccc2C1
not listed: [1] | [4] | [5] | [8] | [13]
inactive: all other assays above

C[C@]12CCC(=O)C=C1C=C[C@@H]1[C@@H]2CC[C@@]2(C)[C@H]1CC[C@@]21CCC(=O)O1
active: [13] 15.5 µM
inactive: [16] | [3] | [5] | [6] | [7] | [9] | [12]

O=[N+]([O-])c1ccc(/C=N\O)o1
active: [14] 4.22 µM
not listed: [1] | [4] | [10] | [11] | [15]
inactive: all other assays above

CCN1/C(=C/C=C/c2sc3ccccc3[n+]2CC)Sc2ccccc21
active: [16] 1.29 µM | [2] 1.16 µM | [4] 0.58 µM | [14] 1.3 µM | [7] 9.2 µM | [8] 0.92 µM | [9] 1.89 µM | [15] 2.91 µM | [11] 0.601 µM | [12] 1.03 µM | [13] 0.601 µM
